Measured values taken from PubChem BioAssay AID651813 (National Center for Advancing Translational Sciences (NCATS), 2012).
The campaign covered roughly 2,100 compounds. About 1,100 (52%) were called active. Inconclusive results (about 27%) are left out. Calls follow the shape of the dose curve; as a rule, active = well fitted inhibition curve with a large enough effect; inconclusive = small, poorly fitted or top-dose-only effect; inactive = no such curve, though single readings can be large or run the other way. So high a share suggests a set chosen from earlier hits. The list shows a part of the results.
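Also: hits raise yellow fluorescence by blocking Vif-driven A3G-eYFP degradation; nearly all actives have a fitted effect of over 70% in size.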
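For max response in this document: max response given as percent of control signal.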
Potency is read from the fitted curve at half-maximal effect.

Each compound was assayed against DNA dC->dU-editing enzyme APOBEC-3G (Homo sapiens) (UniProt Q9HC16) (assay: qHTS for inhibitors of Vif-A3G interactions: Cherry picks counterscreen). Conditions: HeLa A3G-eYFP + Vif (tagged APOBEC3G with the HIV-1 protein that degrades it), eYFP fluorescence, 24 h.
Sequence of DNA dC->dU-editing enzyme APOBEC-3G (Homo sapiens) (Q9HC16 whole entry, looked up): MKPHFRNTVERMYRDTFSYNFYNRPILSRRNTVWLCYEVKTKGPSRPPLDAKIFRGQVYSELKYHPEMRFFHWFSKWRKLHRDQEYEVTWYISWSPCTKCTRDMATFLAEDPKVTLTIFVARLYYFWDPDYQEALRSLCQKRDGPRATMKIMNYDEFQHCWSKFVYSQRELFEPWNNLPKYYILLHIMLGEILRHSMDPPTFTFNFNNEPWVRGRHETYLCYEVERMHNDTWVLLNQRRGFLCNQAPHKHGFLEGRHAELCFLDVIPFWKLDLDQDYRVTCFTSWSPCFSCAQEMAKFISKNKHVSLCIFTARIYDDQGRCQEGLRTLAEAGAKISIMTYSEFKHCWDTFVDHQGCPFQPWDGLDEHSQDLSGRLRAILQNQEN
Procedure, shortened: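 Readout is eYFP fluorescence (488 nm excitation, 500-530 nm emission) measured on Acumen Explorer after 24 h compound exposure, several concentrations, at 37 deg C. Cells: HeLa stably co-expressing Vif and C-terminally eYFP-tagged A3G; MG132 positive control.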
`O=C1CC(c2cc(Br)ccc2F)c2cc3c(cc2N1)CCC3` (stereo not drawn) was tested, and the Potency was 1.4 µM (active).
For `CN(C)c1ccc(/C=C/c2ccnc3c(Cl)ccc(Cl)c23)cc1`, the Potency was 3.26 µM (active).
`CCn1c(SCC(=O)Nc2cccc(O)c2)nc2c1c(=O)n(C)c(=O)n2C` was tested, and the max response was -1.18% (inactive).
For `N#C/C(=C\c1ccc(C(=O)O)cc1)c1nc2sc3c(c2c(=O)[nH]1)CCCC3`, the max response was -29.5% (inactive).
`CCCN1CCc2c(sc(NC(=S)NC(=O)c3ccccc3)c2C#N)C1` was tested, and the Potency was 14.6 µM (active).
`CCS(=O)(=O)c1nn2c(N)c(/C=C3/C=CC(=O)C(OC)=C3)c(=O)nc2s1` was tested, and the max response was 52.9% (inactive).
In the case of `Cc1ccc2[nH]c(C(=O)NN=C3CCCCC3)c(-c3ccccc3)c2c1`, the max response is reported as 4.2% (inactive).
For `Cc1ccc2oc(/N=C(\N)NC(=O)C(C)(C)C)nc2c1`, the max response was -19% (inactive).
In the case of `COc1ccc(/C=N/NC(=O)c2cc(OC)c(OC)c(OC)c2)cc1CN1CCc2cc(OC)c(OC)cc2C1C` (stereo not drawn), the Potency is reported as 12.5 µM (active).
In the case of `COc1ccc(CNCC(=O)Nc2ccccc2-n2cccc2)cc1`, the Potency is reported as 9.94 µM (active).
`COC1=C/C(=C/c2c(N)n3nc(-c4ccc(C)cc4)sc3nc2=O)C=CC1=O` was tested, and the Potency was 20.6 µM (active).
With `Cn1cc(/C=C/c2ccc3ccccc3n2)c2ccccc21` the Potency was 13 µM (active).
`CCSc1ncc(Cl)c(C(=O)N2CCN(c3ccccc3OC)CC2)n1` was tested, and the Potency was 4.61 µM (active).
In the case of `CC1(C(=O)NCc2ccccc2)Cc2c(-c3ccc(C(N)=O)cc3)ccnc2O1` (stereo not drawn), the Potency is reported as 6.27 µM (active).
`CN1CCN(c2nc3ccccc3nc2NS(=O)(=O)c2ccc(Br)cc2)CC1` was tested, and the max response was -6.45% (inactive).
For `CCOC(=O)/C=c1\s/c(=C\c2c(OC)ccc3ccccc23)c(=O)n1CC(=O)NCC1CCCO1` (stereo not drawn), the Potency was 14.6 µM (active).
With `COc1ccccc1N1CCN(C(=O)c2ccc3ncsc3c2)CC1` the Potency was 17.7 µM (active).
`Cc1ccc(NC(=O)CSc2n[nH]c(-c3ccccn3)n2)cc1` was tested, and the max response was -4.16% (inactive).
In the case of `COc1cc(C=C2C(=O)c3ccccc3C2=O)cc(OC)c1OC`, the max response is reported as -6.19% (inactive).
`CCc1cccc2cc3c(N)c(C(=O)Nc4ccc(S(=O)(=O)N5CCCC5)cc4)sc3nc12` was tested, and the Potency was 5.59 µM (active).
For `O=C1CSC(=S)N1Cc1cccnc1`, the Potency was 4.11 µM (active).
In the case of `CCOc1ccccc1NC(=O)Cn1nnc(C(=O)NCc2cccs2)c1N`, the Potency is reported as 0.651 µM (active).
With `Cc1ccc(C(=O)NCCn2c(N)c(C#N)c3nc4ccccc4nc32)cc1` the Potency was 23.1 µM (active).
With `CNCC(O)Cn1c2c(c3ccccc31)CCCC2` (stereo not drawn) the max response was 20.6% (inactive).
`CCN(CC)C(=O)Cn1c(=O)n(-c2ccccc2)c(=O)c2c3c(sc21)CCC3` was tested, and the max response was -20.5% (inactive).
For `CCN1CCc2nc3sc(C(=O)c4ccccc4)c(N)c3cc2C1`, the Potency was 18.4 µM (active).
In the case of `O=[N+]([O-])c1ccc(N/N=C/c2sc(N3CCOCC3)nc2-c2ccccc2)c(S(=O)(=O)Nc2ccccc2Cl)c1`, the Potency is reported as 2.91 µM (active).
In the case of `Cc1ccc(-c2cc(NC=O)c3ncc(-c4cnn(C)c4)n3c2)cc1`, the Potency is reported as 3.14 µM (active).
In the case of `Cc1ccc2ccc3cc(C(=O)Nc4ccc(C)c(F)c4)nc3c2[nH]1`, the max response is reported as -25.1% (inactive).
With `CC(/C=N/NC(=O)c1cc(-c2ccc3ccccc3c2)n[nH]1)=C\c1ccco1` the Potency was 14 µM (active).
With `CCOc1ccc(C(C)=O)cc1COc1cccnc1[N+](=O)[O-]` the Potency was 12.5 µM (active).
With `Cc1ccc(/C=C/c2ccc(N(C)C)cc2)[n+](C)c1` the Potency was 17.7 µM (active).
For `Cc1ccc(C=NNC(=O)c2cc(-c3cccnc3)nc3ccccc23)o1`, the Potency was 15.8 µM (active).
`COc1cc2c3nnc(-c4ccc(F)cc4)c-3cn(Cc3ccccc3F)c2cc1OC` was tested, and the Potency was 20.6 µM (active).
For `CCCNc1c(F)c(F)c2c(C)c3ccccc3nc2c1F`, the Potency was 12.5 µM (active).
With `N=C1S/C(=C\c2ccc(-c3cccc(Cl)c3)o2)C(=O)N1c1nccs1` the Potency was 16.4 µM (active).
With `CCC(=O)OCc1cnc(C)c2oc(=O)c(C(=O)Nc3ccccc3C(F)(F)F)cc12` the max response was -2.09% (inactive).
In the case of `Cc1nc(-c2ccc(Cl)cc2)sc1C(=O)NN`, the Potency is reported as 15.8 µM (active).
With `COc1ccc(-c2ccc3c(c2)S(=O)(=O)c2cccc(C(=O)NCCOc4ccccc4)c2C3=O)cc1OC` the Potency was 14 µM (active).
For `Cn1ccnc1Sc1nc2ccccc2nc1NS(=O)(=O)c1ccccc1`, the max response was -7.62% (inactive).
In the case of `CC(C)n1cc(NC(=O)c2cc(-c3ccccc3)on2)cn1`, the Potency is reported as 5.59 µM (active).
For `CCCN1CCC(=NNc2ccc(S(=O)(=O)N3CCOCC3)cc2[N+](=O)[O-])CC1`, the Potency was 14 µM (active).
`Cc1cccc(C)c1OCC(=O)N/N=C/c1ccc2c(c1)OCO2` was tested, and the Potency was 6.27 µM (active).
`COc1ccc2nc(N3C(=O)/C(=C/c4ccccc4)NC3=S)sc2c1` was tested, and the Potency was 11.6 µM (active).
For `CCOC(=O)c1ccc(/C=C2/C=C(c3ccccc3)N(c3ccc(Cl)c(C(=O)O)c3)C2=O)cc1`, the Potency was 20.6 µM (active).
`c1ccc2c(c1)nc(N1CCOCC1)c1nnnn12` was tested, and the max response was -18.6% (inactive).
In the case of `CN(C)CCN(C(=O)/C=C/c1cccs1)c1nc2c(F)cc(F)cc2s1`, the max response is reported as -22.8% (inactive).
For `COc1cc(/C=C/c2ccnc3ccccc23)ccc1N(C)C`, the Potency was 18.4 µM (active).
For `O=C(/C=C/c1ccc(Cl)cc1)c1ccc([N+](=O)[O-])o1`, the Potency was 12.5 µM (active).
With `COc1ccccc1N1CCN(c2ncnc3c2oc2ccccc23)CC1` the Potency was 3.14 µM (active).
With `Cc1ccc(/C=N/NC(=O)c2cc(C)oc2C)cc1` the Potency was 9.94 µM (active).
With `Cc1ccc2nc(/C(C#N)=C/c3ccc(-c4ccc(C(=O)OC(C)C)cc4)o3)[nH]c2c1` the Potency was 3.66 µM (active).
For `Nc1nonc1-c1nc2ccccc2n1Cc1ccc(F)cc1`, the Potency was 12.5 µM (active).
`Cc1onc(-c2c(F)cccc2Cl)c1C(=O)O/N=C(\N)c1ccc([N+](=O)[O-])o1` was tested, and the max response was 19.3% (inactive).
For `Cc1ccc(C(=O)N/C(=C/c2ccc(-c3ccc([N+](=O)[O-])cc3)o2)C(=O)NCCCN(C)C)cc1`, the Potency was 15.8 µM (active).
With `CCC(C)Sc1cc(-c2nc3ccccn3c2NC2CCCCC2)ccc1OC` (stereo not drawn) the max response was 6.89% (inactive).
In the case of `C=CCN1C=CC(=C/C=C(/C#N)C(=O)OCC)C=C1`, the Potency is reported as 3.66 µM (active).
With `O=C1c2cccc3c(N4CCCCC4)ccc(c23)C(=O)N1c1ccc(O)cc1` the max response was 54.2% (inactive).
In the case of `N#Cc1c(C(F)(F)F)cc(-c2cccs2)nc1SCC(=O)Nc1cccc(C(F)(F)F)c1`, the Potency is reported as 20.6 µM (active).
For `O=C(NCCN1C(=O)S/C(=C\c2ccc(OC(F)F)cc2)C1=O)c1cnccn1`, the Potency was 12.5 µM (active).
In the case of `COc1ccc2c(c1)/C(=C/c1cc(OC)c(OC)c(OC)c1)C(=O)N2`, the Potency is reported as 3.53 µM (active).
In the case of `N#C/C(=C\c1ccc(-c2ccc(F)cc2F)o1)c1nc2ccccc2[nH]1`, the Potency is reported as 8.2 µM (active).
For `COCCCNC(=S)N/N=C/c1cccc(OC)c1O`, the max response was 7.9% (inactive).
For `Cn1nnc2c[n+](CC(=O)c3ccc(Cl)cc3)cc(Br)c21`, the Potency was 19.8 µM (active).
`Cc1[nH]c2ccccc2c1/C=C/c1ccc2ccccc2n1` was tested, and the Potency was 16.4 µM (active).
With `Clc1ccc(/C=N/NC2=Nc3cccc4cccc2c34)cc1` the Potency was 20.6 µM (active).
`CCOC(=O)COn1c(=O)c(-c2ccc(Br)cc2)[n+]([O-])c2ccccc21` was tested, and the max response was 4.24% (inactive).
For `CC[n+]1c(/C=C/Nc2ccccc2)oc2ccccc21`, the Potency was 9.2 µM (active).
In the case of `CC(=O)n1cc(/C=N/NC(=O)c2sc(C)nc2C)c2ccccc21`, the Potency is reported as 17.7 µM (active).
In the case of `Cc1coc(NC(=O)CSc2nc(-c3ccncc3)cc(C(F)(F)F)c2C#N)n1`, the Potency is reported as 16.4 µM (active).
In the case of `C[n+]1ccc(/C=C/c2c[nH]c3ccccc23)cc1`, the Potency is reported as 8.2 µM (active).
For `O=S(=O)(Nc1nc2ccccc2nc1OCC(F)(F)F)c1cccs1`, the max response was -0.0016% (inactive).
`Cc1cccc(CSc2cccc3cccnc23)c1` was tested, and the max response was -11.2% (inactive).
`COc1cc(C2C(C#N)=C(N)Oc3cc(O)ccc32)cc2c1OCO2` (stereo not drawn) was tested, and the Potency was 11.2 µM (active).
With `Cc1cc(-c2ccccc2)nc(N/N=C/c2ccccc2F)n1` the max response was -29.5% (inactive).
In the case of `CCOc1cc(Br)cc(/C=C2\SC(=Nc3ccccc3)NC2=O)c1O`, the max response is reported as -7.55% (inactive).
`Cc1cc(N2CCN(C)CC2)ccc1NC(=O)c1c2c(nc3ccccc13)CCN(Cc1ccccc1)C2` was tested, and the max response was 4.5% (inactive).
With `CCOC(=O)c1ccc(NC(=O)CSc2nc(-c3ccc(OC)cc3)cc(C(F)(F)F)c2C#N)cc1` the Potency was 23.1 µM (active).
With `CN(C)c1ccc(C=C2SC(=S)NC2=O)cc1` the Potency was 9.94 µM (active).
For `CCCn1nnc(NC(=S)NC(=O)c2ccccc2OC)n1`, the max response was 9.21% (inactive).
With `CCOC(=O)c1c(CC(C)C)csc1/N=C/C1C(=O)CCCC1=O` the max response was -2.9% (inactive).
With `CCN(CCCN(C)C)c1ccc(/C=C/c2ccnc3ccccc23)cc1` the Potency was 18.4 µM (active).
`Cc1ccc(NC(=S)N=Nc2c(O)n(C)c3ccc(S(=O)(=O)N4CCOCC4)cc23)cc1` was tested, and the max response was 0.754% (inactive).
`COc1ccc2nc3ccccc3nc2c1NC(=O)c1ccc(Cl)cc1` was tested, and the Potency was 18.4 µM (active).
With `CC(=O)c1c(C)[nH]c(C(=O)Nc2ccc(Cl)cc2F)c1C` the max response was -22.8% (inactive).
In the case of `Cc1c(C(=O)Nc2ccc(C(C)C)cc2)sc2nc3n(c(=O)c12)CCC3`, the max response is reported as 6.74% (inactive).
In the case of `Cc1ccc(C2C(C(=O)c3cccs3)=C(O)C(=O)N2c2nnc(C)s2)cc1` (stereo not drawn), the Potency is reported as 19.8 µM (active).
With `Cc1cc(NC(=O)NC(=O)c2ccccc2NC(=O)C(C)N)ccc1Oc1ncc(Br)cn1` (stereo not drawn) the Potency was 0.444 µM (active).
With `Nc1c(C(=O)Nc2ccc(F)cc2)sc2nc(-c3cccs3)cc(C(F)(F)F)c12` the Potency was 0.82 µM (active).
For `CN(C)c1ccc(/C=N/NC(=O)c2cc(-c3ccc4c(c3)OCO4)n[nH]2)cc1`, the Potency was 12.5 µM (active).
With `COc1cc2nc(SCC(=O)NCc3ccco3)n(Cc3ccc(Cl)cc3)c(=O)c2cc1OC` the max response was -29.6% (inactive).
`CN(C)c1ccc(/C=C(\C#N)C(=O)Nc2nc3c(s2)CCN(Cc2ccccc2)C3)cc1` was tested, and the Potency was 0.396 µM (active).
With `CCOc1ccc(CCNC(=O)c2ccc(Cn3c(=O)c4cccn4c4cccnc43)cc2)cc1` the max response was -3.64% (inactive).
